Laboratory results: PubChem BioAssay AID1159580 (chemical genetic matrix, 2015)
Screen size: about 5,500 compounds; about 2,000 (36%) were called active. Roughly 18% stayed inconclusive and do not appear here. Rule as the data show it: active = normalized growth mostly below about 0.91 (no sharp cut-off); inconclusive = no clear call, values can overlap the other calls; inactive = mostly above about 0.92. This is one part of the list.

Assay: chemical genetic growth profiling, strain panel (AID 1159580);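 also: tested at 20 µM; growth read once vehicle control cultures reached saturation at 30 °C; 1 = growth at the plate median or of vehicle wells; lower values mean less growth of the strain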
Settings: growth OD

Measured: normalized growth

CCC/C=C/C=C/[C@@H]1C[C@@H](O)[C@@H](O)C(=O)[C@H]1C=O
inactive: S. cerevisiae deletion strains, locus YBR021W, strain FUR4, active compounds read low 1.01 | S. cerevisiae deletion strains, locus YBR229C, strain ROT2, active compounds read low 0.992 | S. cerevisiae deletion strains, locus YCL029C, strain bik1, active compounds read low 0.98 | S. cerevisiae deletion strains, locus YDL035C, strain GPR1, active compounds read low 1 | S. cerevisiae deletion strains, locus YDL074C, strain BRE1, active compounds read low 1.01 | S. cerevisiae deletion strains, locus YDL101C, strain DUN1, active compounds read low 0.994 | S. cerevisiae deletion strains, locus YDL192W, strain arf1, active compounds read low 0.949 | S. cerevisiae deletion strains, locus YDR101C, strain arx1, active compounds read low 0.978 | S. cerevisiae deletion strains, locus YDR162C, strain NBP2, active compounds read low 0.982 | S. cerevisiae deletion strains, locus YDR318W, strain mcm21, active compounds read low 0.959 | S. cerevisiae deletion strains, locus YDR388W, active compounds read low 0.955 | S. cerevisiae deletion strains, locus YDR502C, strain sam2, active compounds read low 0.976 | S. cerevisiae deletion strains, locus YEL061C, strain CIN8, active compounds read low 0.984 | S. cerevisiae deletion strains, locus YER110C, active compounds read low 0.999 | S. cerevisiae deletion strains, locus YER155C, strain BEM2, active compounds read low 0.955 | S. cerevisiae deletion strains, locus YER167W, strain BCK2, active compounds read low 0.976 | S. cerevisiae deletion strains, locus YGL078C, strain dbp3, active compounds read low 0.94 | S. cerevisiae deletion strains, locus YGL086W, strain mad1, active compounds read low 0.976 | S. cerevisiae deletion strains, locus YGL248W, strain PDE1, active compounds read low 1 | S. cerevisiae deletion strains, locus YGR135W, strain pre9, active compounds read low 0.988 | S. cerevisiae deletion strains, locus YGR252W, strain gcn5, active compounds read low 1.16 | S. cerevisiae deletion strains, locus YHR030C, strain SLT2, active compounds read low 0.978 | S. cerevisiae deletion strains, locus YHR079C, strain IRE1 (second series), active compounds read low 0.981 | S. cerevisiae deletion strains, locus YHR094C, strain hxt1, active compounds read low 0.97 | S. cerevisiae deletion strains, locus YHR129C, strain ARP1, active compounds read low 0.99 | S. cerevisiae deletion strains, locus YHR200W, strain rpn10, active compounds read low 0.972 | S. cerevisiae deletion strains, locus YIL066C, strain RNR3, active compounds read low 0.971 | S. cerevisiae deletion strains, locus YIL073C, strain SPO22, active compounds read low 1.03 | S. cerevisiae deletion strains, locus YIR030C, strain dcg1, active compounds read low 0.975 | S. cerevisiae deletion strains, locus YJL095W, strain BCK1, active compounds read low 1.03 | S. cerevisiae deletion strains, locus YJL134W, strain LCB3, active compounds read low 0.947 | S. cerevisiae deletion strains, locus YJL168C, strain set2, active compounds read low 0.973 | S. cerevisiae deletion strains, locus YJL187C, strain SWE1 (second series), active compounds read low 1.03 | S. cerevisiae deletion strains, locus YJR043C, strain POL32, active compounds read low 0.99 | S. cerevisiae deletion strains, locus YJR075W, strain HOC1, active compounds read low 0.977 | S. cerevisiae deletion strains, locus YKL190W, strain CNB1, active compounds read low 0.964 | S. cerevisiae deletion strains, locus YKR001C, strain vps1, active compounds read low 0.901 | S. cerevisiae deletion strains, locus YLR058C, strain SHM2, active compounds read low 0.99 | S. cerevisiae deletion strains, locus YLR102C, strain apc9, active compounds read low 0.983 | S. cerevisiae deletion strains, locus YLR330W, strain CHS5, active compounds read low 0.946 | S. cerevisiae deletion strains, locus YLR342W, strain FKS1 (second series), active compounds read low 0.948 | S. cerevisiae deletion strains, locus YLR371W, strain rom2, active compounds read low 0.978 | S. cerevisiae deletion strains, locus YLR418C, strain cdc73, active compounds read low 0.999 | S. cerevisiae deletion strains, locus YML016C, strain PPZ1, active compounds read low 0.986 | S. cerevisiae deletion strains, locus YML032C, strain rad52, active compounds read low 0.954 | S. cerevisiae deletion strains, locus YML124C, strain tub3, active compounds read low 0.991 | S. cerevisiae deletion strains, locus YMR078C, strain ctf18, active compounds read low 0.973 | S. cerevisiae deletion strains, locus YMR223W, strain ubp8, active compounds read low 0.929 | S. cerevisiae deletion strains, locus YMR263W, strain SAP30, active compounds read low 0.992 | S. cerevisiae deletion strains, locus YMR307W, strain GAS1, active compounds read low 1.04 | S. cerevisiae deletion strains, locus YNL067W, strain RPL9B, active compounds read low 0.986 | S. cerevisiae deletion strains, locus YNL153C, strain GIM3, active compounds read low 1.01 | S. cerevisiae deletion strains, locus YNL233W, strain BNI4, active compounds read low 0.973 | S. cerevisiae deletion strains, locus YNL307C, strain MCK1, active compounds read low 0.954 | S. cerevisiae deletion strains, locus YNL322C, strain KRE1, active compounds read low 0.984 | S. cerevisiae deletion strains, locus YOL012C, strain htz1 0.336 | S. cerevisiae deletion strains, locus YOL147C, strain pex11, active compounds read low 0.986 | S. cerevisiae deletion strains, locus YOR061W, strain CKA2, active compounds read low 0.986 | S. cerevisiae deletion strains, locus YOR069W, strain VPS5, active compounds read low 0.979 | S. cerevisiae deletion strains, locus YOR136W, strain idh2, active compounds read low 0.996 | S. cerevisiae deletion strains, locus YOR144C, strain elg1, active compounds read low 0.982 | S. cerevisiae deletion strains, locus YOR184W, strain ser1, active compounds read low 0.938 | S. cerevisiae deletion strains, locus YOR316C, strain cot1, active compounds read low 0.979 | S. cerevisiae deletion strains, locus YPR119W, strain clb2, active compounds read low 0.971 | S. cerevisiae deletion strains, locus YPR163C, strain tif3, active compounds read low 0.983 | S. cerevisiae deletion strains, locus YPR167C, strain met16, active compounds read low 0.979 | S. cerevisiae deletion strains, strain wtn01, active compounds read low 0.973 | S. cerevisiae strains, strain wild type, active compounds read low 0.971
active: S. cerevisiae deletion strains, locus YDL185W, strain tfp1, active compounds read low 0.0596 | S. cerevisiae deletion strains, locus YIL125W, strain kgd1, active compounds read low 0.853 | S. cerevisiae deletion strains, locus YKL009W, strain mrt4, active compounds read low 0.76 | S. cerevisiae deletion strains, locus YKL068W, active compounds read low 0.928 | S. cerevisiae deletion strains, locus YKL085W, strain MDH1 (second series), active compounds read low 0.88 | S. cerevisiae deletion strains, locus YKL085W, strain MDH1, active compounds read low 0.88 | S. cerevisiae deletion strains, locus YLR039C, strain RIC1, active compounds read low 0.496 | S. cerevisiae deletion strains, locus YLR262C, strain YPT6, active compounds read low 0.504 | S. cerevisiae deletion strains, locus YLR268W, strain sec22, active compounds read low 0.829 | S. cerevisiae deletion strains, locus YNL250W, strain rad50, active compounds read low 0.821 | S. cerevisiae deletion strains, locus YNL271C, strain bni1, active compounds read low 0.732 | S. cerevisiae deletion strains, locus YNL298W, strain CLA4, active compounds read low 0.901 | S. cerevisiae deletion strains, locus YNR052C, strain pop2, active compounds read low 0.907 | S. cerevisiae deletion strains, locus YOL006C, strain TOP1, active compounds read low 0.52 | S. cerevisiae deletion strains, locus YPR141C, strain kar3, active compounds read low 0.804
